Screens (PubChem)
Sampled rows, rich in hits. Any-hit rate of the full collection: about 3%.
KLF5 inh: inhibitors of KLF5 expression; DLD-1 KLF5 promoter-luciferase reporter, luminescence; inhibition, % at 5 µM; 0.23% of 290,000 active;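 active means inhibition above a per-plate limit of that plate's mean compound inhibition plus 3 SD, cut at about 60% in these data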;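 further: higher means less KLF5 promoter-driven luciferase light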
SKKanGAS inh: inhibitors of SKKanGAS S. pyogenes growth in kanamycin (SK-promoter or general growth effect); AID 1662; inhibition, % at 7.5 µM; BacTiter-Glo, 6 h; 1.3% of 300,000 active;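 active means mean replicate score, as percent of positive control median, at least 50; inconclusive means mean below 50 but one replicate at or above 50; inactive means mean and every replicate below 50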;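 further: strain carries kanamycin resistance gene driven by streptokinase promoter and grows in 40 µg/ml kanamycin; loss of luminescence reflects streptokinase promoter inhibition or plain growth inhibition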
CSC inhib: blocks cancer stem cells; cancer stem cell-like cells viability, luminescence; inhibition, % at 7.5 µM; 1.1% of 300,000 active; in the data active means inhibition above about 75%; inconclusive means no clear call, values can overlap the other calls; tested in HMLE shEcad cells
IEC-6 tox-1: counter-screen for KLF5 inhibitors: cytotoxicity in IEC-6 cells | IEC-6 cytotoxicity, luminescence viability | 0.78% of 290,000 active | AID 1825 | inhibition, % at 5 µM
aSyn 5UTR inh: MLPCN primary screen, SNCA 5' untranslated region; alpha-synuclein 5'UTR reporter, inhibitor activity; inhibition, % (tested at 7.5 µM); 0.82% of 300,000 active; in the data active means inhibition above about 60%; inconclusive means no clear call, values can overlap the other calls;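 further: H4 neuroglioblastoma cells stably carrying SNCA 5'UTR luciferase fusion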
KLF5 inh confirm: confirmation of KLF5 inhibitors. inhibition, % at 4 µM. shares compounds with KLF5 inh. DLD-1 KLF5 promoter firefly luciferase reporter, luminescence. 79% of 610 active. AID 1834;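 active means inhibition above a set limit taken from the earlier primary screen, cut at about 63% in these data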
IEC-6 tox-2: counter-screen for KLF5 inhibitors: cytotoxicity in rat IEC-6 cells | shares compounds with KLF5 inh | IEC-6 rat intestinal cells, viability luminescence | inhibition, % at 4 µM | 56% of 610 active | AID 1905; in the data active means inhibition above about 23%;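 further: cells exposed to compounds for 48 hours before viability read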
IEC-6 tox confirm: confirmation of cytotoxic compounds in rat IEC-6 intestinal epithelial cells; 63% of 1,900 active; shares compounds with IEC-6 tox-1; inhibition, % at 5 µM; IEC-6 rat intestinal epithelial viability, luminescence
Hits are given with their value; 0 = inactive; ? = inconclusive; - = no result shown. Unless noted, no stated cut-off is given here; in the data, active means inhibition above about 22%; inactive means the rest.

SMILES | KLF5 inh | SKKanGAS inh | CSC inhib | IEC-6 tox-1 | aSyn 5UTR inh | KLF5 inh confirm | IEC-6 tox-2 | IEC-6 tox confirm
CCOC(=O)N1CCC(NC(=O)c2ccc3c(c2)N=C(C)c2c(C)ccc(C)c2S3)CC1 | 71 | 0 | 0 | 87 | 0 | 87 | 61 | 67
O=C(Nc1ccc2nc3n(c(=O)c2c1)CCCCC3)c1c(F)ccc([N+](=O)[O-])c1F | 62 | 0 | 116 | 92 | 85 | 0 | 0 | 32
CCO[C@H]1OC(C(=O)NCc2nc3ccccc3[nH]2)=C[C@@H](C2CC2)[C@@H]1CCCO | 72 | 0 | 0 | 72 | 80 | 78 | 64 | 53
Cc1ccc(Nc2nc(-c3c(C)nc4ccccn34)cs2)cc1 | 87 | 0 | - | 94 | 0 | 87 | 79 | 79
C=C(C)COc1ccc(-c2[nH]ncc2-c2ccccc2)c(O)c1 | 0 | 0 | 0 | 0 | 0 | - | - | -
CCOc1ccc(NC(=O)c2cc(OC)nc3ccccc23)cc1 | 66 | 0 | 0 | 88 | 83 | 82 | 63 | 53
NNC(=O)c1c[nH]c2ccc(OCc3ccccc3)cc12 | - | 0 | 0 | - | 0 | - | - | -
COCCN(CCOC)Cc1cc(=O)oc2cc3c(cc12)CCC3 | 0 | 0 | 0 | 0 | 0 | - | - | -
CC1=CCC(/C=N\Nc2nnc3c(n2)[nH]c2ccccc23)CC1 (stereo not given) | 0 | 0 | 0 | 0 | 0 | - | - | -
Cc1ccc(-c2nc(NCCCO)c3ccccc3n2)cc1 | 0 | 0 | 0 | 0 | 0 | - | - | -
Cc1cc(NCc2ccccn2)n2nc(C)c(-c3ccccc3)c2n1 | 67 | 0 | 0 | 81 | - | 0 | 0 | 0
CCN(CC)CCNC(=O)CCc1c(C)nc2c(c(C)nn2-c2ccc(C)c(C)c2)c1C | 0 | 0 | 0 | 0 | 0 | - | - | -
CS(=O)(=O)Nc1cccc(C2=NN(C(=O)c3ccco3)C(c3ccco3)C2)c1 (stereo not given) | 0 | 0 | 0 | 0 | 0 | - | - | -
Cc1ccc2nc(-c3ccc4c(c3)OCCO4)cn2c1 | 103 | 0 | 0 | 75 | 110 | 106 | 57 | 61
COc1ccc(-n2nnnc2-c2cccc(OC)c2)cc1 | 77 | 0 | 0 | 84 | 64 | 86 | 58 | 59
C/C(=N\NC(=O)c1c(C)nc2ccccn12)c1ccc(O)cc1O | 69 | 0 | 0 | 28 | 84 | 84 | 39 | 36
CC(C)c1cc(N2CCC(=O)NC2=O)cc(C(=O)O)c1O | 0 | 0 | 0 | 0 | 0 | - | - | -
COc1cccc(C(=O)NCC(=O)N/N=C/c2ccc3c(c2)OCO3)c1 | 0 | 0 | 0 | 0 | 0 | - | - | -
COc1ccc(-c2ccc(OC)c([C@H]3[C@@H]4C=CCC[C@@]4(C)C(=O)N3Cc3ccccc3)c2)cc1OC | - | 0 | 0 | - | 0 | - | - | -
NS(=O)(=O)c1ccc(CNC(=O)c2cc(-c3cccnc3)nc3ccc(Br)cc23)cc1 | 0 | 0 | 0 | 0 | 0 | - | - | -
Cc1cc(C(C)(C)C)cc(C)c1COC(=O)CN1C(=O)NC2(CCCC2)C1=O | - | - | 0 | - | - | - | - | -
COc1ccccc1-c1nnc2sc(-c3ccc(N(C)C)cc3)nn12 | 72 | 0 | 0 | 91 | 99 | 91 | 72 | 72
CS(=O)(=O)c1ncc(Cl)c(C(=O)Nc2ccc(N3CCOCC3)cc2)n1 | 0 | 0 | ? | 0 | 0 | - | - | -
O=S(=O)(Nc1cc(Sc2ncn[nH]2)c(O)c2ccccc12)c1ccccc1 | 68 | - | - | 85 | - | 0 | 0 | 0
CC(C)(C)OC(=O)NCc1ccc(NC(=O)c2nc[nH]c2C(=O)NCCCCCCNC(=O)c2[nH]cnc2C(=O)Nc2ccc(CNC(=O)OC(C)(C)C)cc2)cc1 | - | - | 0 | - | - | - | - | -
SMILES | KLF5 inh | SKKanGAS inh | CSC inhib | IEC-6 tox-1 | aSyn 5UTR inh | KLF5 inh confirm | IEC-6 tox-2 | IEC-6 tox confirm
O=C(Cc1ccc(Cl)cc1)NNC(=S)NC(=O)c1cccnc1 | 0 | 0 | 0 | 0 | 0 | - | - | -
Cc1ccc(Nc2nc(-c3c(C)nc4ncccn34)cs2)cc1 | 73 | 0 | 0 | 90 | 84 | 79 | 73 | 59
COC(=O)C(=N/Nc1ccccc1C(=O)OC)/C(C)=N/O | 0 | 0 | 0 | 0 | 0 | - | - | -
CC(=O)N/C(=C/c1ccc2c(c1)OCO2)C(=O)NCc1ccccc1 | 0 | 0 | 0 | 0 | 0 | - | - | -
CCCN(CCC)CC(O)Cn1cc(/C=C/C(=O)c2ccccc2)c2ccccc21 (stereo not given) | 0 | 0 | - | 0 | 0 | - | - | -
CC(C)(C)c1cc(NCCCn2ccnc2)n2ncc(-c3ccccc3)c2n1 | 0 | 0 | 0 | 0 | 0 | - | - | -
CCOc1ccc2c(c1)C(C)=CC(C)(C)N2S(=O)(=O)c1ccc(NC(C)=O)cc1 | 73 | 0 | 0 | 92 | 70 | 89 | 71 | 72
CCCCCCCCN1[C@@H](CC(=O)O)c2ccc(C(F)(F)F)cc2S1(=O)=O | - | 0 | 0 | - | 0 | - | - | -
CCS(=O)(=O)N1CCN=C1SCc1cccnc1 | 0 | 0 | 0 | 0 | 0 | - | - | -
COc1ccc(C(=O)N/N=C/C(=O)c2ccccc2)cc1 | 0 | 0 | - | 0 | 0 | - | - | -
O=C(Nc1nc2cc3c(cc2s1)OCCO3)c1ccco1 | 86 | 62 | 0 | 23 | 66 | 81 | 0 | 0
Cc1cccc(OCCN2C(=O)C(=O)c3cccc(C)c32)c1 | 0 | 0 | - | 0 | 0 | - | - | -
Cc1cc(C(=O)Cn2ncc(Cl)c(Cl)c2=O)c(C)n1CC(F)(F)F | 82 | 0 | - | 100 | 0 | 0 | 0 | 0
COc1ccc(C)cc1Nc1c2c(nc3ccccc13)CCC2 | 62 | 0 | 0 | 88 | 68 | 87 | 70 | 55
Cc1cc(C(=O)CN2C(=O)c3ccccc3S2(=O)=O)c(C)n1CC1CCCO1 (stereo not given) | 83 | 0 | 0 | 0 | 111 | 104 | 0 | -
Cc1ccc(C(=O)NCCCNC(=O)COc2ccc(C)c(C)c2)cn1 | 0 | 0 | 0 | 0 | 0 | - | - | -
O=C(CSc1n[nH]c(-c2ccccn2)n1)Nc1ccc(Cl)cc1 | 73 | 0 | 0 | 44 | 74 | 63 | 0 | 29
COc1ccc2c(c1)C(C)=CC(C)(C)N2S(=O)(=O)c1ccc(NC(C)=O)cc1 | 81 | 0 | 0 | 90 | 71 | 88 | 59 | 57
COc1ccc2nc(SCC(=O)NC3CCCC3)c(C)cc2c1 | 71 | 0 | 0 | 45 | 0 | 85 | 0 | 27
C=CCn1c(CNC(=O)c2ccccc2F)nnc1SCC(=O)NC(C)c1ccccc1 (stereo not given) | 0 | 0 | 0 | 0 | 0 | - | - | -
COc1ccc(NC(=O)/C(Cl)=C(/Cl)S(=O)Cc2ccccc2Cl)cn1 (stereo not given) | 107 | - | - | 102 | - | 111 | 63 | 86
COc1ccc(C(=O)CN2C(=O)c3ccccc3S2(=O)=O)cc1 | 72 | 0 | 0 | 0 | 101 | 0 | 0 | -
COc1ccc(N/C=C/C(=O)c2cc(OC)c(OC)c(OC)c2)cc1 | 68 | 0 | 0 | 81 | ? | 73 | 57 | 59
COC(=O)c1ccc(C)c(NS(=O)(=O)c2ccc3c(c2)OCCO3)c1 | 82 | 0 | 0 | 80 | 94 | 76 | 56 | 54
CCc1cc(C(=O)N2CCCC(CCC(=O)NCc3cccc(OC)c3)C2)no1 (stereo not given) | 0 | ? | 0 | 0 | 0 | - | - | -
CCCC1=Nc2cc(C(=O)NCCCOCC)ccc2Sc2ccccc21 | 80 | 0 | 0 | 97 | 67 | 86 | 71 | 74
O=C(Cc1ccc(N2CCNC2=O)cc1)N1CCCC(Nc2ccc(F)c(F)c2)C1 (stereo not given) | 67 | 0 | 83 | 48 | 0 | 69 | 62 | 35
O=C(Cc1ccc(N2CCNC2=O)cc1)N1CCCC(Nc2cccc(F)c2)C1 (stereo not given) | 70 | 0 | 0 | 71 | 64 | 71 | 47 | 56
